Among the data in the antibiotic and cytotoxicity screens of Wong et al. (2023) are cytotoxicity call values, retold here.

Hit rate of the full screen: of about 39,000 compounds, about 3,300 (8.5%) were called active. This is one part of a sample in which actives are shown more often than they occur.

For this assay, the system named is HepG2. Kind of assay: cytotoxicity call (relative viability < 0.9). The following applies: 10 µM.
Turning to `C[C@@H]1CCCCO[C@H](CN(C)C(=O)Nc2ccc(F)cc2)[C@H](C)CN([C@@H](C)CO)C(=O)c2cc(NC(=O)c3ccccc3)ccc2O1`, the cytotoxicity call is “inactive”.

Consider `C[C@H](CO)N1C[C@H](C)[C@@H](CN(C)Cc2ccc(C(F)(F)F)cc2)Oc2ccc(NC(=O)Nc3ccc4c(c3)OCO4)cc2CC1=O`, for which the cytotoxicity call was “inactive”.

As to `O=C(C[C@H]1C=C[C@@H](NC(=O)c2ccc(F)cc2)[C@H](CO)O1)NCc1ccncn1`, the cytotoxicity call is “inactive”.

For the molecule `Nc1ncnc(N[C@H]2CCS(=O)(=O)C2)c1[N+](=O)[O-]`, the cytotoxicity call was “inactive”.

Take `C[C@@H]1CN([C@@H](C)CO)C(=O)Cc2cc(NC(=O)Nc3cccc4ccccc34)ccc2O[C@H]1CN(C)Cc1ccc(Cl)c(Cl)c1`: the cytotoxicity call was “inactive”.

In the case of `COC(=O)C1=C(C)NC(C)=C(C(=O)OCCN(C)Cc2ccccc2)C1c1cccc([N+](=O)[O-])c1.Cl` (centres undefined), the cytotoxicity call is “inactive”.

As to `O=C(C[C@@H]1CC[C@H]2[C@@H](COC[C@H](O)CN2C(=O)c2ccccn2)O1)NC1CCC1`, the cytotoxicity call is “inactive”.

Consider `O=C(OC1Cc2c(O)cc(O)cc2OC1c1cc(O)c(O)c(O)c1-c1c(C2Oc3cc(O)cc(O)c3CC2OC(=O)c2cc(O)c(O)c(O)c2)cc(O)c(O)c1O)c1cc(O)c(O)c(O)c1` (centres undefined), for which the cytotoxicity call is “inactive”.

Regarding `CS(=O)(=O)NCc1cnc2n1CCN(C[C@H]1CCOC1)CC2`, the cytotoxicity call was “inactive”.

Turning to `COc1ccc2oc(C(C)=O)cc2c1`, the cytotoxicity call was “inactive”.

For the molecule `COc1ccc2c3c([nH]c2c1)[C@@H](CO)N(C[C@]13CN(Cc2nccs2)C1)S(=O)(=O)c1ccc(cc1)C`, the cytotoxicity call is “inactive”.

With `CO[C@H]1CN(C)C(=O)c2cc(NC(=O)Nc3ccc(Cl)cc3)ccc2OC[C@@H](C)N(C(=O)Nc2c(C)noc2C)C[C@@H]1C`, the cytotoxicity call was “inactive”.

In the case of `O=C(O)c1cc(O[C@@H]2O[C@H](CO)[C@@H](O)[C@H](O)[C@H]2O)c2ccccc2c1O`, the cytotoxicity call was “inactive”.

As for `NCC[C@@H](Cc1ccccc1)c1ccc2c(c1)OCO2`, the cytotoxicity call was “inactive”.

For the molecule `C[C@H]1CN([C@@H](C)CO)C(=O)c2cc(NC(=O)Nc3ccc(C(F)(F)F)cc3)ccc2O[C@H]1CN(C)C(=O)Nc1ccc(F)cc1`, the cytotoxicity call is “inactive”.

In the case of `CN1C(=O)c2cc(NC(=O)c3ccc(C(F)(F)F)cc3)ccc2OC[C@@H]2O[C@@H](CC(=O)NC3Cc4ccccc4C3)CC[C@H]21`, the cytotoxicity call is “inactive”.

For the molecule `O=C(OCC1OC(OC(=O)c2cc(O)c(O)c(OC(=O)c3cc(O)c(O)c(O)c3)c2)C(OC(=O)c2cc(O)c(O)c(OC(=O)c3cc(O)c(O)c(O)c3)c2)C(OC(=O)c2cc(O)c(O)c(OC(=O)c3cc(O)c(O)c(O)c3)c2)C1OC(=O)c1cc(O)c(O)c(OC(=O)c2cc(O)c(O)c(O)c2)c1)c1cc(O)c(O)c(OC(=O)c2cc(O)c(O)c(O)c2)c1` (centres undefined), the cytotoxicity call was “active”.

As for `COCC#Cc1ccc2c(c1)O[C@H](CN(C)C(=O)C1CCCCC1)[C@@H](C)CN([C@@H](C)CO)S2(=O)=O`, the cytotoxicity call was “inactive”.

For the molecule `C[C@@H]1CCCCO[C@@H](CN(C)C(=O)NC2CCCCC2)[C@@H](C)CN([C@@H](C)CO)C(=O)c2cc(NC(=O)Nc3ccc(F)cc3)ccc2O1`, the cytotoxicity call was “inactive”.

In the case of `COc1ccc(S(=O)(=O)Nc2ccc3c(c2)CC(=O)N([C@@H](C)CO)C[C@@H](C)[C@H](CN(C)Cc2ccc(Oc4ccccc4)cc2)O3)cc1`, the cytotoxicity call was “inactive”.

On to `COCC#Cc1cnc2c(c1)C(=O)N([C@@H](C)CO)C[C@@H](C)[C@H](CN(C)C(=O)Nc1cc(F)ccc1F)O2`, for which the cytotoxicity call was “inactive”.

For the molecule `C[C@@H]1CCCCO[C@@H](CN(C)S(C)(=O)=O)[C@H](C)CN([C@@H](C)CO)C(=O)c2cc(NS(C)(=O)=O)ccc2O1`, the cytotoxicity call was “inactive”.

As to `CN(C)CCC=C1c2ccccc2C=Cc2ccccc21.Cl`, the cytotoxicity call is “active”.

Regarding `CCOC(=O)c1cnn2c(=O)cc(C)[nH]c12`, the cytotoxicity call was “inactive”.

For `CCn1cc(-c2ccnc3[nH]c(-c4cccc(CN(C)C)c4)cc23)c(-c2ccc(NC(=O)N(C)C)cc2)n1`, the cytotoxicity call was “active”.

For `Cc1ccc2sc(N(CCCN(C)C)C(=O)c3ccc(S(=O)(=O)N(C)C4CCCCC4)cc3)nc2c1C`, the cytotoxicity call was “active”.

In the case of `C[C@H](CO)N1C[C@H](C)[C@@H](CN(C)Cc2ccncc2)OCCCC[C@H](C)Oc2ccc(NC(=O)Nc3ccc(C(F)(F)F)cc3)cc2C1=O`, the cytotoxicity call was “inactive”.

Take `C[C@@H]1CCCCO[C@H](CN(C)C(=O)Nc2ccccc2)[C@@H](C)CN([C@@H](C)CO)C(=O)c2cc(NS(=O)(=O)c3ccc(Cl)cc3)ccc2O1`: the cytotoxicity call is “active”.

Turning to `COc1ccc(NC(=O)Nc2ccc3c(c2)C(=O)N([C@H](C)CO)C[C@@H](C)[C@@H](CN(C)C(=O)Nc2cccc4ccccc24)O3)cc1`, the cytotoxicity call is “inactive”.

Take `COCCOC(=O)N1C(=O)[C@@]2(c3ccccc31)[C@H](C(=O)N1CCCCCCC1)[C@H]1C(=O)O[C@H](c3ccccc3)[C@H](c3ccccc3)N1[C@@H]2c1ccc(OCCO)cc1`: the cytotoxicity call was “inactive”.

In the case of `Cc1noc(C)c1NC(=O)N(C)C[C@@H]1Oc2ccc(NC(=O)CCN3CCOCC3)cc2C(=O)N([C@@H](C)CO)C[C@H]1C`, the cytotoxicity call was “inactive”.

In the case of `C[C@@H]1CCCCO[C@@H](CN(C)C(=O)C2CCCCC2)[C@@H](C)CN([C@@H](C)CO)C(=O)c2cc(NC(=O)c3ccccc3)ccc2O1`, the cytotoxicity call was “inactive”.

`C[C@H]1CN([C@@H](C)CO)C(=O)c2cc(C#CCc3ccccc3)cnc2O[C@@H]1CN(C)CC1CCOCC1`: the cytotoxicity call is “inactive”.

Consider `CC(C)N1C[C@H](C)[C@@H](CN(C)Cc2ccc(Cl)cc2)Oc2c(NC(=O)c3ccncc3)cccc2C1=O`, for which the cytotoxicity call was “inactive”.

`CC(C)NCC(O)c1cc(O)cc(O)c1` (centres undefined): the cytotoxicity call is “active”.

As for `C[C@@H]1CN([C@@H](C)CO)C(=O)c2cccc(NC(=O)C3CCOCC3)c2O[C@@H]1CN(C)S(=O)(=O)c1ccccc1`, the cytotoxicity call is “inactive”.

As for `Cl.Nc1c2c(nc3ccccc13)CCCC2`, the cytotoxicity call was “active”.

Consider `CNC[C@@H](O)c1ccc(O)c(O)c1`, for which the cytotoxicity call was “inactive”.

Consider `C[C@H]1CN([C@@H](C)CO)C(=O)c2cc(Br)cnc2O[C@@H]1CN(C)S(=O)(=O)c1cn(C)cn1`, for which the cytotoxicity call is “inactive”.

Take `CNC(=N)NCCC[C@@H](N)C(=O)O`: the cytotoxicity call is “inactive”.

With `C[C@@H]1CN([C@@H](C)CO)C(=O)c2cc(NS(=O)(=O)c3ccc(F)cc3)ccc2O[C@@H]1CN(C)Cc1ccc(Cl)c(Cl)c1`, the cytotoxicity call was “inactive”.

On to `Cc1ccc(S(=O)(=O)N(C)C[C@H]2OCCCC[C@H](C)Oc3ccc(NC(=O)C4CCCCC4)cc3C(=O)N([C@H](C)CO)C[C@H]2C)cc1`, for which the cytotoxicity call is “inactive”.

As to `C[C@@H]1CN([C@@H](C)CO)S(=O)(=O)c2ccc(-c3cccc(C#N)c3)cc2O[C@@H]1CN(C)C(=O)c1cccnc1`, the cytotoxicity call was “inactive”.

With `O=C1O[C@H](c2ccccc2)[C@H](c2ccccc2)N2[C@H]1[C@@H](C(=O)Nc1nc3ccccc3s1)[C@]1(C(=O)Nc3ccc(C#CCCO)cc31)[C@H]2c1ccc(OCCO)cc1`, the cytotoxicity call was “inactive”.

As to `COCCOC(=O)N1C(=O)[C@@]2(c3cc(C#CCNC(N)=O)ccc31)[C@H](c1ccc(O)cc1)N1[C@H](c3ccccc3)[C@H](c3ccccc3)OC(=O)[C@H]1[C@@H]2C(=O)N1CCc2cc(OC)c(OC)cc2C1`, the cytotoxicity call is “inactive”.
